Screening data (PubChem)
Sampled rows, rich in hits. Any-hit rate of the full collection: about 2.3%.
aSyn rescue: alpha-synuclein toxicity inhibition in yeast. Potency, µM (top dose mostly 46.1 µM), actives largely listed as activators. hit rate 0.14% among 370,000. Yeast expressing alpha-synuclein, growth rescue, BacTiter-Glo, 24 h; note: nearly all actives have a fitted effect of over 65% in size
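Screening used galactose-induced yeast with toxic alpha-synuclein levels, exposed to compound for 24 hr at 30 deg C. Cell growth, read with BacTiter-Glo luminescence, gave the measured signal.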
FUS yeast rescue: suppressors of FUS proteinopathy in yeast; S. cerevisiae FUS-expressing, growth rescue, OD600, 24 h; hit rate 0.24% among 390,000; Potency, µM (series often up to 76.6 µM), actives largely listed as activators; note: nearly all actives have a fitted effect of over 55% in size
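S. cerevisiae expressing FUS from galactose induction served as the toxicity model. Growth after 24hr at 30C, read as absorbance at 600 nm, indicates suppression of toxicity; compounds dosed at several concentrations.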
BCR signal inh: chronic active BCR signaling inhibition. hit rate 0.05% among 340,000. ABC-DLBCL IkBa-CBG/CBR reporter, luminescence ratio, 4 h. AID 493014. Potency, µM (series often up to 46.1 µM), actives largely listed as inhibitors; active = well fitted inhibition curve with a large enough effect in the signal ratio, with a control signal flat, not every such curve was filed as active; inconclusive = small, poorly fitted or top-dose-only effect, or effect the other way, or a change in a side signal; the % refers to the signal ratio
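Cell line TMD8 (human ABC DLBCL), stably expressing tet-inducible CBG68-IkBa fusion and CBR; IMDM/0.5% FBS; cpd up to 46 uM; dox induction, 4 h, 37C/5% CO2; dual luminescence; green/red ratio; MG132 control.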
Abeta yeast res: compounds reversing amyloid beta toxicity in yeast. yeast expressing A-beta42, growth rescue, OD600, 48 h; response scale: 0% DMSO, 100% iron-clioquinol control. Potency, µM (titrated, usually from 46.1 µM), usual class: activators. hit rate 0.063% among 410,000. AID 1347071; note: nearly all actives have a fitted effect of over 55% in size
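Yeast A-beta toxicity model in growth medium with pinned compounds, 48 h at 30 C; growth read as absorbance at 600 nm. Normalized to FeCl3/clioquinol equimolar mix (positive) and DMSO (negative).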
uPA surface inh: inhibitors of cell surface uPA generation | cell surface uPA generation assay, qHTS | Potency, µM (top dose mostly 38.3 µM), most hits filed as inhibitors | hit rate 0.31% among 330,000 | AID 540303; active = well fitted inhibition curve with a large enough effect; inconclusive = small, poorly fitted or top-dose-only effect; inactive = no such curve, though single readings can be large or run the other way; tested in mouse RAW 264.7 cells; note: nearly all actives have a fitted effect of over 55% in size
TDP-43 yeast inh: inhibitors of TDP-43 toxicity in yeast. TDP-43 expressing yeast growth rescue, BacTiter-Glo, 24 h. Potency, µM (series often up to 46.1 µM), most hits filed as activators. hit rate 1.8% among 410,000. AID 652104; note: nearly all actives have a fitted effect of over 50% in size
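Yeast cells expressing TDP-43 under galactose induction are exposed to compounds for 24 hr at 30 deg C. BacTiter-Glo luminescence measures growth, so protective compounds score as activators.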
Each line names hits and unclear results; the compound was inactive in the other large screens. Unless noted, calls come from the whole dose curve; as a rule, active = well fitted curve in the direction sought with a large enough effect; inconclusive = small, poorly fitted or top-dose-only effect, or another doubt; inactive = no such curve, though single readings can be large; an effect the other way counts as inactive or inconclusive.

Brc1ccccc1C1CC(c2ccccc2)=Nc2ccccc2N1 (stereo unspecified)	BCR signal inh inconclusive, TDP-43 yeast inh 35µM
O=C(Oc1ccc(N(C(=O)c2ccncc2)S(=O)(=O)c2ccc(Cl)cc2)cc1)c1ccncc1	aSyn rescue inconclusive, BCR signal inh inconclusive, uPA surface inh inconclusive, TDP-43 yeast inh inconclusive
CC(C)c1cccc(-c2csc(C(O)c3ccc(F)c(F)c3)n2)c1 (stereo unspecified)	none (no result: BCR signal inh, uPA surface inh)
CCN(CC(=O)Nc1c(F)cccc1F)C(=O)c1ccccn1	none
COc1ccc(/C=C/C(=O)c2cc(F)ccc2OC(=O)c2ccccc2)cc1OC	TDP-43 yeast inh 12.6µM (no result: BCR signal inh)
CCCCn1c(N)c(-c2nc3ccccc3s2)c2c([N+](=O)[O-])nn(CC)c(=O)c21	none (no result: uPA surface inh)
O=C(NC1(C(=O)O)CCCC1)C(Cl)Cl	none (no result: BCR signal inh)
Cc1ccc(C(=O)NCC(=O)NCC(=O)OCc2ccc(Oc3ccc([N+](=O)[O-])cc3)cc2)cc1	none (no result: BCR signal inh)
Cn1nccc1-c1coc2c(C(=O)NCc3ccccc3)cccc12	TDP-43 yeast inh 3.5µM (no result: BCR signal inh, uPA surface inh)
CC(C)C/C(O)=C/c1nc2cc(Cl)ccc2oc1=O	uPA surface inh 1.41µM (no result: FUS yeast rescue)
C=CCNc1nc(-c2cc3ccccc3o2)cs1	BCR signal inh inconclusive, TDP-43 yeast inh 12.6µM (no result: FUS yeast rescue)
CCc1cccc(NC(=O)C2CCCN(c3ncnc4onc(-c5ccc(F)cc5)c34)C2)c1 (stereo unspecified)	FUS yeast rescue inconclusive (no result: aSyn rescue, BCR signal inh, uPA surface inh)
C[C@]12CCC(O)CC1=CCC1C2CC[C@]2(C)/C(=N\NC(N)=S)CCC12 (stereo partly specified)	Abeta yeast res 2.51µM
CCOC(=O)[C@H]1[C@H]2COc3ccc(Cl)cc3[C@@H]2N2C(=O)c3cc(Br)ccc3NC(=O)[C@@]12C	FUS yeast rescue inconclusive, BCR signal inh inconclusive, Abeta yeast res inconclusive, TDP-43 yeast inh inconclusive
COc1cc(C(=O)NNC(=O)c2nn(C)c(=O)c3ccccc23)cc(OC)c1OC	BCR signal inh inconclusive, TDP-43 yeast inh 3.2µM
Cc1ccc2[nH]c3c(Cl)ncnc3c2c1	none
CC(=O)c1c(O)cc(O)cc1CC(=O)O	none
COc1cccc(-n2nnnc2S(C)(=O)=O)c1	BCR signal inh inconclusive, TDP-43 yeast inh 1µM (no result: FUS yeast rescue)
O=C(COC(=O)C1(c2ccccc2F)CCCC1)NCc1cccs1	TDP-43 yeast inh inconclusive
Cc1ccc(NC(=O)CN(C)C(=O)c2cccnc2Nc2cccc(C(F)(F)F)c2)cc1	TDP-43 yeast inh 20µM
Cc1ccc(C(=O)Nc2ccc(N3CCN(C)CC3)cc2)cc1	none
CCC(C)NC(=O)c1ccc(COc2ccccc2Cl)cc1 (stereo unspecified)	TDP-43 yeast inh inconclusive
Oc1ccccc1C=NNC(=S)NC1CC2C=CC1C2 (stereo unspecified)	aSyn rescue inconclusive, Abeta yeast res inconclusive, TDP-43 yeast inh 13µM (no result: BCR signal inh, uPA surface inh)
Cc1snc(SCC(=O)c2ccc(F)cc2)c1C#N	TDP-43 yeast inh inconclusive
Clc1ncnc2scc(C3COc4ccccc4O3)c12 (stereo unspecified)	BCR signal inh inconclusive, TDP-43 yeast inh 18µM
COC(=O)[C@]12C[C@H](CC(=O)NCCc3ccccc3OC)C(=O)N(Cc3cccc4ccccc34)C1=C[C@H](C(C)(C)C)O[C@@H]2C	FUS yeast rescue 14.1µM (no result: aSyn rescue, BCR signal inh, Abeta yeast res, uPA surface inh, TDP-43 yeast inh)
COc1ccc(N(CC(=O)Nc2cc(C)on2)S(=O)(=O)c2ccc(Cl)cc2)cc1	none
O=C(c1cc(F)ccc1F)C1CCCN(C(=O)c2cccs2)C1 (stereo unspecified)	none
COc1ccc(OCCn2cc(C(=O)c3ccco3)c3ccccc32)cc1	Abeta yeast res inconclusive, TDP-43 yeast inh 17.8µM (no result: aSyn rescue, BCR signal inh, uPA surface inh)
COc1ccc(-c2ccc(NS(=O)(=O)c3cc(C)c(C)cc3C)cc2)nn1	FUS yeast rescue inconclusive, TDP-43 yeast inh 17.8µM (no result: aSyn rescue, BCR signal inh, uPA surface inh)
O=C(Oc1ccc(Br)cc1C(=S)N1CCCC1)c1ccccc1F	TDP-43 yeast inh 15.8µM (no result: FUS yeast rescue)
CCC(Oc1ccc(F)cc1)C(=O)Nc1nc2c(s1)CCCC2 (stereo unspecified)	Abeta yeast res inconclusive, TDP-43 yeast inh 11µM (no result: aSyn rescue, BCR signal inh, uPA surface inh)
COc1ccc(C2CCCN2C(=S)Nc2ccccc2C)cc1OC (stereo unspecified)	none
O=C(NC(=S)NCCc1ccccc1)c1ccccc1F	BCR signal inh inconclusive, TDP-43 yeast inh 11.2µM
O=C1CC(O)(C(F)F)Oc2ccc3ccccc3c21 (stereo unspecified)	none (no result: FUS yeast rescue)
Cn1c(=O)c2[nH]c(N3CCN(c4cccc(O)c4)CC3)nc2n(C)c1=O	BCR signal inh inconclusive
COc1ccc(-c2noc(N3CCC(C(=O)N(C)c4ccccc4)CC3)n2)cc1	TDP-43 yeast inh 15.8µM
CCC(C)n1c(SC(C)C#N)nc2ccccc2c1=O (stereo unspecified)	aSyn rescue inconclusive
COc1cc2nc(CN(C)Cc3ccc(C(C)(C)C)cc3)[nH]c(=O)c2cc1OC	BCR signal inh inconclusive, uPA surface inh 3.5µM
CC(C(=O)NCc1ccc2c(c1)OCO2)c1ccc([N+](=O)[O-])cc1 (stereo unspecified)	none
COc1cc2nc(SCc3ccc(C(F)(F)F)cc3)n(Cc3cccs3)c(=N)c2cc1OC	BCR signal inh inconclusive (no result: aSyn rescue)
O=C(CC1SC(N2CCCCC2)=NC1=O)Nc1cccc(C(F)(F)F)c1 (stereo unspecified)	none
O=c1oc2ccc(Cl)cc2nc1/C=C(\O)c1ccco1	BCR signal inh inconclusive, uPA surface inh inconclusive
Cc1ccc(NC(=O)/C=C/c2cccs2)c([N+](=O)[O-])c1	BCR signal inh inconclusive
Cc1nc(CS(=O)(=O)c2ccc(Cl)cc2)cc(Sc2ccccc2Cl)n1	TDP-43 yeast inh 35µM
COc1ccc(C(C#N)=Cc2ccc(OC)c(OC)c2)cc1	TDP-43 yeast inh inconclusive (no result: BCR signal inh, uPA surface inh)
O=C1CCCC2=C1C(c1cccs1)Nc1ccc3ncccc3c12 (stereo unspecified)	none (no result: uPA surface inh)
Cc1ccc(Cl)cc1N1CCN(C(=O)c2ccc3nc(N4CCC(C)CC4)sc3c2)CC1	FUS yeast rescue inconclusive (no result: aSyn rescue, BCR signal inh, uPA surface inh)
CC(C)COc1ccc(-c2nnc(-c3ccco3)o2)cc1	TDP-43 yeast inh 10µM
Cc1nc(-c2ccccc2Cl)sc1C(=O)/C=C/N(C)C	BCR signal inh inconclusive, TDP-43 yeast inh 32µM
Cc1nc(-c2ccc(NC(=O)c3ccccc3)cc2)cs1	uPA surface inh 2.2µM
COCCn1cnc2c1c(=O)n(CC#N)c(=O)n2Cc1ccccc1	none
CCc1ccc(S(=O)(=O)NCCc2csc(-c3ccccc3)n2)s1	aSyn rescue inconclusive, TDP-43 yeast inh 14.1µM
N#Cc1cccc2c1-c1ccccc1/C2=N/NC(N)=S	BCR signal inh inconclusive, TDP-43 yeast inh 11.2µM
